Test results published in the supplement of paper PMC10849652.
About 7,900 targets were measured; listed, in parts, are those with a hit and a random draw of the rest. About 0.6% of all pairs of compound and target were hits. Values without a mark were called inactive.

Compound: Cc1cn(-c2cc(NC(=O)c3ccc(C)c(Nc4nccc(-c5cccnc5)n4)c3)cc(C(F)(F)F)c2)cn1 [nilotinib]
Assay: log2 fold change, soluble protein after heating vs DMSO (PISA); higher = thermal stabilisation; K562 cells, 10 uM, 30 min; active = over 0.2 and 3.5 SD of the protein, either way, in both replicates (recomputed)
Summary of the method: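 For each measurement, 10 μM compound was applied for 30 min to K562 cells at 2×10^6 cells/mL. Aliquots were heated for 3 min across 48°C-58°C, pooled, and extracted in PBS with 0.5% NP-40 at 4°C; the supernatant after 21,000xg for 90 min was soluble protein. This was quantified by TMTpro 16plex LC-MS/MS with channel sums equalised, and thermal stability was reported relative to control samples from duplicates, on a log2 fold-change scale.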

UniProt P31943, sequence (P31943 whole entry, looked up): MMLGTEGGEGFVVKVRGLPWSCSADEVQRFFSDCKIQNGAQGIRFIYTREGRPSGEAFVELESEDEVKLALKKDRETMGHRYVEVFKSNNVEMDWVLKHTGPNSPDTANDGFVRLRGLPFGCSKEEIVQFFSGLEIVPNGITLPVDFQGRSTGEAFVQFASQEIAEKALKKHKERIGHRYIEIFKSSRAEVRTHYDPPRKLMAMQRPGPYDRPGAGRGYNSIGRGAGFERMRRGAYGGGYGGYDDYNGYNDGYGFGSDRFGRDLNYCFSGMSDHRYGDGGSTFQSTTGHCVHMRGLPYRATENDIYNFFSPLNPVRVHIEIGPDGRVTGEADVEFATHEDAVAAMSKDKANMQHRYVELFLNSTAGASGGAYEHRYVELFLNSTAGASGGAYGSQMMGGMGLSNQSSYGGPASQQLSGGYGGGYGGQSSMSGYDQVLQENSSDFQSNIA
UniProt P05114, sequence (P05114 whole entry, looked up): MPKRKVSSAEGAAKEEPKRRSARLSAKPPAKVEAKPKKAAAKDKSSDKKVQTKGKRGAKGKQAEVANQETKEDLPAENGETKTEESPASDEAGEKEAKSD
UniProt O43824, sequence (O43824 whole entry, looked up): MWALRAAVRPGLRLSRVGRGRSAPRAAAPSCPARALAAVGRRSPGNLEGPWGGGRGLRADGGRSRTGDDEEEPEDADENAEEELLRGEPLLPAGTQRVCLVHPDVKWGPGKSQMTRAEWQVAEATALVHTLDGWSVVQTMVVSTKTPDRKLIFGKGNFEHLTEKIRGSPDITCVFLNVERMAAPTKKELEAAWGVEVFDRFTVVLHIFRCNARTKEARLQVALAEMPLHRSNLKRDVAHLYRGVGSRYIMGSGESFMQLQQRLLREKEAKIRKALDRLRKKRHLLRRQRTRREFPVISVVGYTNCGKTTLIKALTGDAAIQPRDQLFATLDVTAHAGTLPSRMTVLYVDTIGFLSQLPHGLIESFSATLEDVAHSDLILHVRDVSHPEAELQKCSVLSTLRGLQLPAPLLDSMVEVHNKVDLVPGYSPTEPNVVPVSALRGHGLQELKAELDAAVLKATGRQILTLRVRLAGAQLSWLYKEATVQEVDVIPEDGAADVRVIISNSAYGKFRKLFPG
UniProt Q14527, sequence (Q14527 whole entry, looked up): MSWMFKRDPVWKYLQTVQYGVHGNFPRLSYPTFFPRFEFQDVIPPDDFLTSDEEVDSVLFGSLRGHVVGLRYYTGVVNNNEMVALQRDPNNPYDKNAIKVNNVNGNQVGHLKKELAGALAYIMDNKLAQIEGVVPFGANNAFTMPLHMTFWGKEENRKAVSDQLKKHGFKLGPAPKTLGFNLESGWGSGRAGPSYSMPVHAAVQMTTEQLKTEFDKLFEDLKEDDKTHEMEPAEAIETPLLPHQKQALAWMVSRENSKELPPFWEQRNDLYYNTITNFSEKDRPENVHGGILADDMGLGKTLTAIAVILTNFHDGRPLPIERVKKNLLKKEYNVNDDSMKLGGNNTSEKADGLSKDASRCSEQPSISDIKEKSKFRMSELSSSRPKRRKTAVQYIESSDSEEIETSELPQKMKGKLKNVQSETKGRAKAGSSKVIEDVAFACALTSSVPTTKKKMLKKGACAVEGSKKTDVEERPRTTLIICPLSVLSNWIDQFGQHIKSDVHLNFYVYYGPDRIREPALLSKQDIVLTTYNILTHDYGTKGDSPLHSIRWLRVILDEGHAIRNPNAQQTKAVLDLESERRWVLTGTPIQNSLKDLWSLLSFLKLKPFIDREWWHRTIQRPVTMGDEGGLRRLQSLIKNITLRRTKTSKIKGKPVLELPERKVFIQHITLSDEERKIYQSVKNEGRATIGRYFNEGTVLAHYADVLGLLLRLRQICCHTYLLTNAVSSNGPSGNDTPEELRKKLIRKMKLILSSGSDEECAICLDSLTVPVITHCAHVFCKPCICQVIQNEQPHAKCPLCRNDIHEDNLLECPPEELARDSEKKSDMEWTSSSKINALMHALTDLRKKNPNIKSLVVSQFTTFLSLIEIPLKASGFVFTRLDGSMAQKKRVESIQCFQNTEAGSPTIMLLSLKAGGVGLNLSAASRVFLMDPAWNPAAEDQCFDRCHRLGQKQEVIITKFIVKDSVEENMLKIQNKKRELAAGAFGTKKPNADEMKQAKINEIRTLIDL
UniProt Q9BTY2, sequence (Q9BTY2 whole entry, looked up): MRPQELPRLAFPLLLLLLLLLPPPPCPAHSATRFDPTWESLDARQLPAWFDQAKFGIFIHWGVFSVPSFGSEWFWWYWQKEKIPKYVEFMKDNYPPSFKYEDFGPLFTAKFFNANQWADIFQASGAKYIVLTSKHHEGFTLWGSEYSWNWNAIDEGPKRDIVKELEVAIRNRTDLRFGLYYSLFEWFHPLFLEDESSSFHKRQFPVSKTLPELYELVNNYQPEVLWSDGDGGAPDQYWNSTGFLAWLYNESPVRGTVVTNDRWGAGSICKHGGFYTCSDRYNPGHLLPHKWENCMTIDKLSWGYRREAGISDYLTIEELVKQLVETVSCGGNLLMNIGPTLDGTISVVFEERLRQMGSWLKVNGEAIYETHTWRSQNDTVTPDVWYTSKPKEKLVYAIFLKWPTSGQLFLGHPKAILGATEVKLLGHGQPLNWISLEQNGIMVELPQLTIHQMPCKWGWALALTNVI
UniProt Q8NCW6, sequence (Q8NCW6 whole entry, looked up): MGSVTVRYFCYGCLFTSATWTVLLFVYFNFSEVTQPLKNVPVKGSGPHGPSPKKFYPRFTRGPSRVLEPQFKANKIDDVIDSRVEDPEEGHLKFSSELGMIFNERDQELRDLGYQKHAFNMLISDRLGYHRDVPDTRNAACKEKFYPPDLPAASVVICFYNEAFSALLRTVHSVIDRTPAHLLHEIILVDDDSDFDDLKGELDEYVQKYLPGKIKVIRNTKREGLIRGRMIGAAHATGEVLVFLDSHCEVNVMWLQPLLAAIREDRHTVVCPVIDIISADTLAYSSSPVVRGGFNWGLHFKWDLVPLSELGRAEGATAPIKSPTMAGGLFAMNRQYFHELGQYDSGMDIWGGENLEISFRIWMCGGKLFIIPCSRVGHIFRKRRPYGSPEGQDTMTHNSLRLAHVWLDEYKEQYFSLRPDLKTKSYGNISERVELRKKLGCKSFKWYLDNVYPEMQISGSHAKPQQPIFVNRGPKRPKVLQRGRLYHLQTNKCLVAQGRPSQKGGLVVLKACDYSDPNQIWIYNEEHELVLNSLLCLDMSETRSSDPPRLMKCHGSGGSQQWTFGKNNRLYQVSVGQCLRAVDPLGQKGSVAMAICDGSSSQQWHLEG
UniProt Q92769, sequence (Q92769 whole entry, looked up): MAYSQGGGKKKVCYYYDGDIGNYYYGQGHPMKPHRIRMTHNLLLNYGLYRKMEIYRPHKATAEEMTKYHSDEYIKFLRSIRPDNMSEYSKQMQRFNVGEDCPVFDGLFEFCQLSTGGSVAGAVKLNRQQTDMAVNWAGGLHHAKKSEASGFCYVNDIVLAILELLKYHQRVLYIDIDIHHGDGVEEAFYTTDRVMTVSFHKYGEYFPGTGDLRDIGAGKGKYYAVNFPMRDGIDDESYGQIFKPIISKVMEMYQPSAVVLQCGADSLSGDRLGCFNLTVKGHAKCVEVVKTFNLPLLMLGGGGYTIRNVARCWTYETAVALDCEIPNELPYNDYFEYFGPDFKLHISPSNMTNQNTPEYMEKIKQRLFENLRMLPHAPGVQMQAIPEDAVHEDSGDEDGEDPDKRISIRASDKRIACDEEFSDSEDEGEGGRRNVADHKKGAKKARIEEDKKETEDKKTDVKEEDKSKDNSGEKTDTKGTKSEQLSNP
UniProt Q8N4A0, sequence (Q8N4A0 whole entry, looked up): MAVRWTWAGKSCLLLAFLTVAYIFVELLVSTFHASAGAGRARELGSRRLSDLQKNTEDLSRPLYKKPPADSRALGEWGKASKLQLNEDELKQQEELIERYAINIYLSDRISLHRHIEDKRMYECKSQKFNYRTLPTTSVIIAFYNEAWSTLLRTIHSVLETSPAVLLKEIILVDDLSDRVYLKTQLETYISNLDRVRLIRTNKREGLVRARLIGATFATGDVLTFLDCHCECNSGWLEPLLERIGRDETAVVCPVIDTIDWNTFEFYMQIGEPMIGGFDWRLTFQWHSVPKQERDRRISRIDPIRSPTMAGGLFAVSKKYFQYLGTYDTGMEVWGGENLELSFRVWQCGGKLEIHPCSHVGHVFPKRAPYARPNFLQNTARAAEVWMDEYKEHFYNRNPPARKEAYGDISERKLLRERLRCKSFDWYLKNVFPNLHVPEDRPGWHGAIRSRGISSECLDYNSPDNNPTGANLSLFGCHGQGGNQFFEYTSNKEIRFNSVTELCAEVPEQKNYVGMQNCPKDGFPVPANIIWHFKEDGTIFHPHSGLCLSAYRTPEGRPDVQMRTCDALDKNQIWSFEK
UniProt O94925, sequence (O94925 whole entry, looked up): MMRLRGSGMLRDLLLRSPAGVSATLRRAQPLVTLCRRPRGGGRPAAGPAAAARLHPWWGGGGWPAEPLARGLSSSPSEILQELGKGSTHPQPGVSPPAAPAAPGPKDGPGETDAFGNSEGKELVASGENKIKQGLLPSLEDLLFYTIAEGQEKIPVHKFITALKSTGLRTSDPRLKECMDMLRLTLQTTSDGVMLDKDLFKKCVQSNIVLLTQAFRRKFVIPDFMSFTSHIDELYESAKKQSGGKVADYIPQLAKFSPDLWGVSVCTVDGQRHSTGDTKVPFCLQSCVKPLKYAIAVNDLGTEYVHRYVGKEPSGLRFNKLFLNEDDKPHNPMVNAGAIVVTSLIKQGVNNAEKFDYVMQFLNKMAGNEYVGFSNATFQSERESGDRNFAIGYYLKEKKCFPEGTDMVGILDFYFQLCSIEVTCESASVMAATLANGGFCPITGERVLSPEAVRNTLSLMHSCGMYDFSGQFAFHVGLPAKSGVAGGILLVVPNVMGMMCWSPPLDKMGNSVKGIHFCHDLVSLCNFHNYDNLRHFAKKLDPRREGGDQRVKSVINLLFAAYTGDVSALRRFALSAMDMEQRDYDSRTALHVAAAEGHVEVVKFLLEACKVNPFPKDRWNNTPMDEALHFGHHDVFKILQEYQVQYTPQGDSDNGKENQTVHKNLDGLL

**Q.** FDPS (UniProt P14324) was tested. Which log2 fold change did it give?
**A.** Its log2 fold change is -0.156.

**Q.** How did the log2 fold change turn out when GLUD1 (UniProt P00367) was run?
**A.** The log2 fold change was 0.382 (active).

**Q.** Which log2 fold change does the source give for GLRX3 (UniProt O76003) here?
**A.** The log2 fold change was -0.048.

**Q.** For GTF3A (UniProt Q92664), which log2 fold change is on record?
**A.** The log2 fold change was 0.042.

**Q.** GLS (UniProt O94925) was tested. Which log2 fold change did it give?
**A.** The log2 fold change was -0.095.

**Q.** How did the log2 fold change turn out when GUSB (UniProt P08236) was run?
**A.** Its log2 fold change is 0.218.

**Q.** How did the log2 fold change turn out when FERMT3 (UniProt Q86UX7) was run?
**A.** Its log2 fold change is -0.036.

**Q.** How did the log2 fold change turn out when GSK3A (UniProt P49840) was run?
**A.** The log2 fold change was -0.01.

**Q.** For HLTF (UniProt Q14527), which log2 fold change is on record?
**A.** Its log2 fold change is 0.099.

**Q.** Which log2 fold change does the source give for HTATIP2 isoform 3 (UniProt Q9BUP3) here?
**A.** The log2 fold change was 0.116.

**Q.** For HMGN1 (UniProt P05114), which log2 fold change is on record?
**A.** Its log2 fold change is -0.022.

**Q.** Which log2 fold change does the source give for GTPBP6 (UniProt O43824) here?
**A.** The log2 fold change was 0.13.

**Q.** For HEATR5B (UniProt Q9P2D3), which log2 fold change is on record?
**A.** The log2 fold change was -0.049.

**Q.** With FUCA2 (UniProt Q9BTY2) as the target, how does the log2 fold change read?
**A.** The log2 fold change was 0.032.

**Q.** For GALNT4 (UniProt Q8N4A0), which log2 fold change is on record?
**A.** Its log2 fold change is -0.049.

**Q.** How did the log2 fold change turn out when HAT1 (UniProt O14929) was run?
**A.** The log2 fold change was 0.004.

**Q.** GHDC (UniProt Q8N2G8) was tested. Which log2 fold change did it give?
**A.** Its log2 fold change is 0.036.

**Q.** With IFNGR1 (UniProt P15260) as the target, how does the log2 fold change read?
**A.** Its log2 fold change is 0.075.

**Q.** Which log2 fold change does the source give for HDAC2 (UniProt Q92769) here?
**A.** Its log2 fold change is -0.01.

**Q.** With GALNT11 (UniProt Q8NCW6) as the target, how does the log2 fold change read?
**A.** The log2 fold change was -0.047.

**Q.** With HNRNPH1 (UniProt P31943) as the target, how does the log2 fold change read?
**A.** The log2 fold change was -0.141.

**Q.** How did the log2 fold change turn out when GOLPH3 (UniProt Q9H4A6) was run?
**A.** The log2 fold change was -0.021.

**Q.** For HMG20A (UniProt Q9NP66), which log2 fold change is on record?
**A.** Its log2 fold change is -0.046.

**Q.** How did the log2 fold change turn out when FBXO9 (UniProt Q9UK97) was run?
**A.** Its log2 fold change is 0.087.
